According to PubChem BioAssay (Tox21):
Inconclusive results are not listed. The source made the active and inactive calls. Unless noted, calls come from the whole dose curve; as a rule, active = well fitted curve in the direction sought with a large enough effect in the repeat runs; inconclusive = weak or mixed curves; inactive = no such curve, though single readings can be large; an effect the other way counts as inactive or inconclusive.

How the values were obtained:
[1] = A CellTox Green Cytotoxicity Assay to monitor cytotoxicity in HepG2 cells - 16 hour (AID 1224876); note: nearly all actives have a fitted effect of over 45% in size
Outline: (§1)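 Measurements at 0, 8, 16, 24, 32 and 40 h of treatment captured CellTox Green fluorescence in HepG2 cells that had been co-plated with reagent and preincubated 5 h at 37 C/5% CO2.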

[2] = qHTS RealTime-Glo MT Cell Viability Assay in HepG2 cells - 32 hour (AID 1224877); note: nearly all actives have a fitted effect of over 55% in size
Outline: (§2)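 Luminescence read-out: viable HepG2 cells reduce a prosubstrate to a NanoLuc substrate, giving a signal proportional to live cell number. Reads taken at 0, 8, 16, 24, 32 and 40 h of compound exposure at 37 C.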

[3] = A CellTox Green Cytotoxicity Assay to monitor cytotoxicity in HepG2 cells - 24 hour (AID 1224878); note: nearly all actives have a fitted effect of over 45% in size
Outline: as §1

[4] = A CellTox Green Cytotoxicity Assay to monitor cytotoxicity in HepG2 cells - 40 hour (AID 1224879); note: nearly all actives have a fitted effect of over 40% in size
Outline: as §1

[5] = qHTS RealTime-Glo MT Cell Viability Assay in HEK293 cells - 0 hour (AID 1224880); note: top concentration of the series differs between compounds; nearly all actives have a fitted effect of over 45% in size
Outline: (§3)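 HEK293 + NanoLuc + prosubstrate, 600 cells/well; 5 h, 37 C/5% CO2; compound 23 nL in DMSO by pintool; 37 C; luminescence read at 0, 8, 16, 24, 32 and 40 h time points.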

[6] = A CellTox Green Cytotoxicity Assay to monitor cytotoxicity in HEK293 cells - 32 hour (AID 1224881); note: nearly all actives have a fitted effect of over 40% in size
Outline: (§4)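 Tox21 screen in HEK293: membrane-impermeant cyanine dye fluoresces on binding dead-cell DNA; compound pinned 5 h post-seeding, plates held at 37 C, signal read repeatedly through 40 h.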

[7] = A CellTox Green Cytotoxicity Assay to monitor cytotoxicity in HepG2 cells - 0 hour (AID 1224882); note: nearly all actives have a fitted effect of over 35% in size
Outline: as §1

[8] = A CellTox Green Cytotoxicity Assay to monitor cytotoxicity in HepG2 cells - 32 hour (AID 1224883); note: nearly all actives have a fitted effect of over 50% in size
Outline: as §1

[9] = A CellTox Green Cytotoxicity Assay to monitor cytotoxicity in HEK293 cells - 8 hour (AID 1224884); note: nearly all actives have a fitted effect of over 35% in size
Outline: as §4

[10] = qHTS RealTime-Glo MT Cell Viability Assay in HepG2 cells - 16 hour (AID 1224885); note: nearly all actives have a fitted effect of over 50% in size
Outline: as §2

[11] = qHTS RealTime-Glo MT Cell Viability Assay in HEK293 cells - 24 hour (AID 1224886); note: top concentration of the series differs between compounds; nearly all actives have a fitted effect of over 50% in size
Outline: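 Nonlytic real-time viability readout: viable cells convert prosubstrate to NanoLuc substrate, giving luminescence proportional to live cell number. HEK293, 600 cells/well, compound added after 5 h, continuous culture at 37 C.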

[12] = qHTS RealTime-Glo MT Cell Viability Assay in HEK293 cells - 8 hour (AID 1224887); note: top concentration of the series differs between compounds; nearly all actives have a fitted effect of over 50% in size
Outline: as §3

[13] = qHTS RealTime-Glo MT Cell Viability Assay in HepG2 cells - 0 hour (AID 1224889); note: nearly all actives have a fitted effect of over 50% in size
Outline: as §2

[14] = A CellTox Green Cytotoxicity Assay to monitor cytotoxicity in HepG2 cells - 8 hour (AID 1224890); note: nearly all actives have a fitted effect of over 45% in size
Outline: as §1

[15] = qHTS assay to identify small molecule antagonists of the estrogen receptor alpha (ER-alpha) signaling pathway using the BG1 cell line in the presence of 0.1 nM 17-beta-estradiol - cell viability counter screen (AID 1259241); note: nearly all actives have a fitted effect of over 40% in size
Outline: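 Cells were plated and left 24 hr, compounds in DMSO were pinned in, 17beta-estradiol was added to 0.1 nM final, and after 22 hr CellTiter-Fluor reagent was added for 30 min before fluorescence was read.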

[16] = qHTS assay to identify small molecule antagonists of the androgen receptor (AR) signaling pathway using the MDA cell line in the presence of 0.5 nM R1881 - cell viability counter screen (AID 1259242); note: nearly all actives have a fitted effect of over 45% in size
Outline: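 Concentration-response screen of compounds for toxicity in MDA-kb2 reporter cells: 16 hr at 37C with 0.5 nM R1881, endpoint live-cell protease fluorescence measured in the reporter wells.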

[17] = A CellTox Green Cytotoxicity Assay to monitor cytotoxicity in HEK293 cells - 16 hour (AID 1224888); note: nearly all actives have a fitted effect of over 35% in size
Outline: as §4

[18] = target: Androgen receptor (Homo sapiens) (UniProt P10275); test: qHTS assay to identify small molecule antagonists of the androgen receptor (AR) signaling pathway using the MDA cell line in the presence of 0.5 nM R1881 (AID 1259243); note: nearly all actives have a fitted effect of over 50% in size
Androgen receptor (Homo sapiens), sequence (P10275 whole entry, looked up): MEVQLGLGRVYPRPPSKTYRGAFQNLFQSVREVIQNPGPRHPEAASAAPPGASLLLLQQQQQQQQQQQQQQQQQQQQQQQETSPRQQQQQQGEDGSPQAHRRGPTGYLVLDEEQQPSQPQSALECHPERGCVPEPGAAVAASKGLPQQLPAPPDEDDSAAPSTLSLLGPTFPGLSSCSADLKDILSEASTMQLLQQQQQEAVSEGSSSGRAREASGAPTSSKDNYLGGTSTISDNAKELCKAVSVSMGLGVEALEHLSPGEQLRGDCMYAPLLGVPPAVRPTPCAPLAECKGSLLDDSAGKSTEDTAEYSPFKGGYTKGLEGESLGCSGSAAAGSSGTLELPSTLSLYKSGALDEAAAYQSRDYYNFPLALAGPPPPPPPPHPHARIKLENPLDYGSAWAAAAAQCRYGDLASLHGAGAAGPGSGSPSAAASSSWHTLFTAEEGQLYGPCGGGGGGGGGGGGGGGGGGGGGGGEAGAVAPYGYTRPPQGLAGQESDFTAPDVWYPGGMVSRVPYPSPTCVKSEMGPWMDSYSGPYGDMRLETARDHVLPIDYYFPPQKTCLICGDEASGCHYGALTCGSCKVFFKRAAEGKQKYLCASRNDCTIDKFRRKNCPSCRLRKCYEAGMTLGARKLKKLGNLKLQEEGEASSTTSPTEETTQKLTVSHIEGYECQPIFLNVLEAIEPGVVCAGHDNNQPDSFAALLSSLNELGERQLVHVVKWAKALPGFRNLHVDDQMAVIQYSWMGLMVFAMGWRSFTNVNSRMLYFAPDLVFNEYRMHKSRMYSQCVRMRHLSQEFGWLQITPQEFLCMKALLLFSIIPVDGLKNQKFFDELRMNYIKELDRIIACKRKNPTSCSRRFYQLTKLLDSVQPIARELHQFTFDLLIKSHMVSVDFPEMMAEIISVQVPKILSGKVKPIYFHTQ
Outline: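 With R1881 held at 0.5 nM (final), compound effects on MMTV-luciferase expression in MDA-kb2 cells were scored by luminescence after a 16 hr, 37C incubation.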

[19] = target: Estrogen receptor (Homo sapiens) (UniProt P03372); test: qHTS assay to identify small molecule antagonists of the estrogen receptor alpha (ER-alpha) signaling pathway using the BG1 cell line in the presence of 0.1 nM 17-beta-estradiol (AID 1259244); note: nearly all actives have a fitted effect of over 50% in size
Estrogen receptor (Homo sapiens), sequence (P03372 whole entry, looked up): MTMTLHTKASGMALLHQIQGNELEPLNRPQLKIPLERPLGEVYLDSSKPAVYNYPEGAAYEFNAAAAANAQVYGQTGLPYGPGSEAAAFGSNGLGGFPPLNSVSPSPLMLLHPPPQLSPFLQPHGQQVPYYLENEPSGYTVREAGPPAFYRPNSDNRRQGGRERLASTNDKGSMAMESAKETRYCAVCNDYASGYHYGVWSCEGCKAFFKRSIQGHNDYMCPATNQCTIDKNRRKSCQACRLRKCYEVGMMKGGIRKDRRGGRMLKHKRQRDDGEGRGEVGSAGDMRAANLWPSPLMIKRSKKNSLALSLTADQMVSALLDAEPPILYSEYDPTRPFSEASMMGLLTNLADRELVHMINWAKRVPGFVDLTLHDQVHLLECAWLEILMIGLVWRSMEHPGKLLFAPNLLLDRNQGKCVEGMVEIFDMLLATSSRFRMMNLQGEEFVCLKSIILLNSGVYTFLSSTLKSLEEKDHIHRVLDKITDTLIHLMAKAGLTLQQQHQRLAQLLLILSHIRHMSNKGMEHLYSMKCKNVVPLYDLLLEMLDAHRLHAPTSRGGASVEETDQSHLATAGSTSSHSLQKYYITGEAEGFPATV
Outline: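 Compounds were tested against 0.1 nM (final) 17beta-estradiol in VM7Luc4E2 cells, which express full-length ER-alpha and an ERE-luciferase reporter; luminescence was recorded following 22 h exposure.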

[20] = qHTS assay to identify small molecule phospholipidosis (PLD) inducers (AID 1259344; active = well fitted curve in the direction sought with a large enough effect; an effect the other way counts as inactive or inconclusive)
Outline: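 Phospholipid accumulation was scored by imaging: fixed, Hoechst-counterstained HepG2 cells stained with LipidTOX Red after 24 h compound exposure at 37 C. Read-outs were pit count and pit intensity per well or per cell, with amiodarone and DMSO controls.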

Measured: Potency

COC(/C=C(\C)CCC=C(C)C)OC
not listed: [17] | [18] | [19] | [20]
inactive: all other assays above

Nc1cc(C(=O)O)ccc1Cl
not listed: [11] | [19] | [20]
inactive: all other assays above

CC1=NN(c2ccc(S(=O)(=O)O)cc2)C(=O)C1N=Nc1ccccc1 (stereo unspecified)
not listed: [11] | [14] | [16] | [18] | [19] | [20]
inactive: all other assays above

CCCCOC(=O)C(C)OC(=O)CCC (stereo unspecified)
not listed: [11] | [18] | [19] | [20]
inactive: all other assays above

Cc1nc([N+](=O)[O-])cn1-c1ccc([N+](=O)[O-])cc1
not listed: [11] | [18]
inactive: all other assays above

Nc1ccc(S(=O)(=O)NC(=O)c2ccccc2)cc1
not listed: [11] | [16] | [18] | [19]
inactive: all other assays above

CC(=O)/C=C/c1ccco1
not listed: [11] | [18] | [20]
inactive: all other assays above

CCOC(=O)CCCCCCCCC(=O)OCC
not listed: [11] | [18] | [20]
inactive: all other assays above
